# Measured values published in article PMC4336329 (PLoS ONE, 2015).
# In all, about 310,000 compounds went through this assay and about 14,000 (4.5%) showed an effect of 50% or more. The effect is printed as a negative number. Many of the other results were omitted from the sample, so strong results are more common in it than they were.
# Target: human ether-à-go-go-related gene (hERG) potassium channel (human, UniProt Q12809)
# Assay: primary screen, population patch clamp on CHO cells stably expressing hERG; higher = less effect of the substance
# 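Note: peak tail current of the secondary pulse compared with the same well before compound.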
# human ether-à-go-go-related gene (hERG) potassium channel, sequence (Q12809 whole entry, looked up): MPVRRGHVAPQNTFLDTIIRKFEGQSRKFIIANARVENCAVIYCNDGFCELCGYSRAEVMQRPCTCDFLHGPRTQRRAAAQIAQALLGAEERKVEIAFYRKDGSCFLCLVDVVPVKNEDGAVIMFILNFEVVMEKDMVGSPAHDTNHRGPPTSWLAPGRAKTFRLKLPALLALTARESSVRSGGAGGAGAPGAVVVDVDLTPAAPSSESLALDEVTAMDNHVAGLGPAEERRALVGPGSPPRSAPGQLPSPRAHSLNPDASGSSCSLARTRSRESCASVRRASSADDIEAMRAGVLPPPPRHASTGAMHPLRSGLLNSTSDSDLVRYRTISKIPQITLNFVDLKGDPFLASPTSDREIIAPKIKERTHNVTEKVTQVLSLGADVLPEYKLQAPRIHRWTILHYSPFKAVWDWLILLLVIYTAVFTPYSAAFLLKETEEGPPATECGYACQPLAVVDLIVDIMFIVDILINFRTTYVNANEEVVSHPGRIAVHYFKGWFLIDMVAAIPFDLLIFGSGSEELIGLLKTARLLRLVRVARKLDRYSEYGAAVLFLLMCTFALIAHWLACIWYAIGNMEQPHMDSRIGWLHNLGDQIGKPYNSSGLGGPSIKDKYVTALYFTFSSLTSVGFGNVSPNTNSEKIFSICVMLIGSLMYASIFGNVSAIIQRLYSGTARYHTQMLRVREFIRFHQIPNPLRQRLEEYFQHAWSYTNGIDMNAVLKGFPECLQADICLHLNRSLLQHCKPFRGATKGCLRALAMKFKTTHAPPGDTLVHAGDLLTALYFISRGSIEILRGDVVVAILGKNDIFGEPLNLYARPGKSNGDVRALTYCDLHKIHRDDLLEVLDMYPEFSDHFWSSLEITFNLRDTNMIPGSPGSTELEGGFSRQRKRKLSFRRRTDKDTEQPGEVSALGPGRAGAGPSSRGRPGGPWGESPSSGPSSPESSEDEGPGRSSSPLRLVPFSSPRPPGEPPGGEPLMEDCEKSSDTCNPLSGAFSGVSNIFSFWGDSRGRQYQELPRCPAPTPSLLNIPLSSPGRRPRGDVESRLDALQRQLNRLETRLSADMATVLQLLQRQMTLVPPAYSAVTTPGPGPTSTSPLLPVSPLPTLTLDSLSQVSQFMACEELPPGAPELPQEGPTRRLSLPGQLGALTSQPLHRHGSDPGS
row,SMILES,"hERG current change (%, negative = inhibition) at 10uM"
1,COc1ccccc1N1CCN(CCN2C(=O)CC(=C3c4ccccc4-c4ccccc43)C2=O)CC1.Cl,0.408%
2,CCOC(=O)c1c(C)[nH]c(C)c1S(=O)(=O)N1CCCCC1,15.9%
3,CCC(NC(=O)Nc1ncccc1C)(C(F)(F)F)C(F)(F)F,-3.33%
4,Cc1ccc(NCC(=O)N=Nc2c(O)[nH]c3ccc([N+](=O)[O-])cc23)cc1,-5.06%
5,COc1ccc(N2CCN(C(=O)c3ccc(SC)cc3OC)CC2)cc1,-55.3%
6,O=C(CNC(=O)c1cccc(OC(F)F)c1)OCc1cc(=O)n2cc(Br)ccc2n1,-55.2%
7,COc1ccc(C2c3ccc(O)cc3Oc3ncn(CCCO)c(=N)c32)cc1OC (stereo not shown),-6.28%
8,CC(C)N(Cc1nnc(-c2ccc(Cl)cc2)o1)C(=O)C1=COCCO1,-19.9%
9,CCOc1ccc(NC(=NCc2ccc3c(c2)OCO3)SC2CC(=O)N(c3ccc(OCC)cc3)C2=O)cc1 (stereo not shown),-1.29%
10,Cc1cc2ccccc2c(=O)n1CC(=O)NCC1COc2ccccc2O1 (stereo not shown),0.464%
11,CN(C)CCNc1nc2c(c(=O)[nH]c(=O)n2C)n1CCOc1ccccc1,-5.88%
12,COc1ccc(-n2c(-c3ccc(Br)cc3)c[n+]3c2SC(C)C3)cc1.[Br-] (stereo not shown),-72.6%
13,OC1CCCN(Cc2cn(Cc3ccccc3)nc2-c2cc3ccccc3o2)C1 (stereo not shown),-44.7%
14,C(=C\c1ccccc1)/CSc1nnc(-c2cnccn2)n1Cc1ccco1,-73.4%
15,COc1ccc(CNCCC(c2ccc(OC)cc2)c2ccccc2OC)cc1 (stereo not shown),-74.2%
16,CCc1ccc(CN2CCC(n3nccc3NC(=O)c3ccccc3)CC2)o1,-36%
17,O=C(NCCCCc1ccccc1)C12CN(Cc3ccccc3)CC1C(c1ccc([N+](=O)[O-])cc1)=NO2 (stereo not shown),5.9%
18,CCCC(C(=O)Nc1cccc(S(=O)(=O)N2CCCC2)c1)c1ccccc1 (stereo not shown),-48.2%
19,Cl.OC(c1cccc(Cl)c1)(c1cccc(Cl)c1)C1CN2CCC1CC2 (stereo not shown),-81.8%
20,Cc1c(C(=O)NNC(=O)c2ccncc2)oc2ccc(Br)cc12,-68.5%
21,CS(=O)(=O)c1ccc(C(=O)OCC(=O)NC(=O)C2CCCCC2)cc1[N+](=O)[O-],28.1%
22,CN(c1ccccc1)c1nc2ccsc2c(=O)s1,4.47%
23,CN1/C(=C\C(=O)COC(=O)C2COc3ccccc3O2)C(C)(C)c2ccccc21 (stereo not shown),9.13%

row,SMILES,"hERG current change (%, negative = inhibition) at 10uM"
1,CC(=O)N1CCN(Cc2nc3cc(NC(=O)c4cccc(Br)c4)ccc3n2C)CC1,-70%
2,O=C(CCCCCn1c(SCC(=O)c2ccccc2)nc2ccccc2c1=O)NCc1ccco1,10.8%
3,CS(=O)(=O)c1ccc(Cl)c(NC(=O)c2cccc(N3C(=O)CCC3=O)c2)c1,0.801%
4,COc1ccc(-c2nc3ccc([N+](=O)[O-])cc3[nH]2)cc1,13.5%
5,COc1ccccc1/C=C/C=N/NC(=O)c1cnccn1,13.5%
6,COc1ccccc1/C=N/NC(=O)c1ccc2c(c1)OCO2,7.71%
7,Cc1ccc(NC(=O)COC(=O)COc2cccc3c2OC(C)(C)C3)c(C)c1,19.8%
8,CN(C)CCN(C(=O)CCS(=O)(=O)c1ccccc1)c1nc2cc3c(cc2s1)OCO3.Cl,7.43%
9,O=C(NCC1CCCO1)c1ccc(NC(=O)c2ccc([N+](=O)[O-])cc2)cc1 (stereo not shown),-2.58%
10,COc1ccc(C2C(C(=O)c3cccs3)=C(O)C(=O)N2Cc2cccnc2)cc1OC (stereo not shown),5.03%
11,CCCCN(CC)Cc1ccc(CNC(=O)Nc2ccc(Cl)cc2)o1,-61.9%
12,OC(c1ccccc1)(c1ccc(Cl)cc1)C1CN2CCC1CC2 (stereo not shown),-56%
13,Cc1cc(OC(C)C(=O)N2CCN(c3ccc(F)cc3)CC2)c2c(C)cc(=O)oc2c1 (stereo not shown),-1.27%
14,Cc1cc(C)c(NC(=O)CNC(=O)c2ccc(-n3cncn3)c([N+](=O)[O-])c2)c(C)c1,-12.8%
15,O=C(NCc1cc([N+](=O)[O-])ccc1O)c1cccc(NS(=O)(=O)c2ccccc2)c1,18.3%
16,COc1ccc(-n2c(Cc3cccn3C)nnc2SCC(=O)Nc2cccc(OC)c2)cc1,-23.4%
17,Cc1nn(C)c(N)c1-c1ccccc1,25.4%
18,O=C(Cn1ncc2c([nH]c3ccccc32)c1=O)Nc1ccc(CN2CCCCC2)cc1,-65.8%
19,O=C(OCN1C(=O)c2ccccc2C1=O)c1cccc(S(=O)(=O)N2CCOCC2)c1,-3.06%
20,COC(=O)c1ccc(N2CCN(S(=O)(=O)c3c(C)cc(C)cc3C)CC2)c([N+](=O)[O-])c1,21.4%
21,O=C(CSc1nc2ccccc2c(=O)[nH]1)N1CCN(c2ccccc2)CC1,14.1%
22,COc1ccc(-c2[nH]ncc2CNC(C)Cc2ccsc2)c(F)c1 (stereo not shown),-36.1%
23,CC1CCC[C@H](O)CCCCCc2cc(O)cc(O)c2C(=O)O1 (stereo partly shown),5.64%

row,SMILES,"hERG current change (%, negative = inhibition) at 10uM"
1,Cc1nn(-c2ccc(Cl)cc2)c2[nH]c(=O)c(CNCc3ccc4c(c3)OCO4)cc12,-70%
2,COc1ccc(NS(=O)(=O)c2cn(C)cn2)cc1,11.9%
3,O=C(O)c1cccc(Cn2c(Cl)c(/C=N/NC(=O)c3ccccc3O)sc2=O)c1,12.6%
4,CC(Cc1cccs1)NC(=O)Nc1ccc(Cl)cc1 (stereo not shown),1.12%
5,CCCC(c1nnnn1C(C)(C)CC)N1CCN(C2CCCC2)CC1.Cl (stereo not shown),-35.3%
6,COC(=O)c1cc(COC(=O)c2cccnc2SC)oc1C,-5.24%
7,COc1ccc(CCNCc2ccc(OCc3ccc(Cl)nc3)c(OC)c2)cc1OC.Cl,-63.3%
8,CN(C)S(=O)(=O)c1cccc(NC(=O)COC(=O)CCC(=O)c2ccc(F)cc2)c1,-36%
9,CC(=O)c1c(C)[nH]c(C(=O)COC(=O)CNS(=O)(=O)c2ccccc2)c1C,-2.66%
10,COC(=O)c1ccc2nc(C)c(C)nc2c1,15.8%
11,COC(=O)c1c(C(=O)OC)c2ccccn2c1C(=O)c1ccccc1,6.74%
12,Cc1cccc2cc(CN(CCN3CCOCC3)C(=O)Nc3ccccc3F)c(=O)[nH]c12,-20.6%
13,CC(=O)N1CCOc2cc(S(=O)(=O)NCc3ccc(F)cc3)c(C)cc21,-16.6%
14,O=C(NC1CCS(=O)(=O)C1)c1ccc(-c2ccc(Br)cc2)o1 (stereo not shown),-20.9%
15,CCn1c(SCC(=O)Nc2ccc3c(c2)OCCO3)nnc1-c1ccncc1,0.979%
16,COc1ccc(C(C(O)C(=O)c2c[nH]c3ccccc23)N2CCN(c3ccc(OC)cc3)CC2)cc1 (stereo not shown),-7.36%
17,CC1CC(C)(C)NC(=S)N1CC(=O)NCc1ccc(F)cc1 (stereo not shown),0.792%
18,Cc1ccc(C)c(S(=O)(=O)N2CCN(C(=O)CCC(=O)NCc3ccc(Cl)cc3)CC2)c1,-65.1%
19,Fc1ccc(-c2noc(C3CCN(Cc4cccnc4)CC3)n2)cc1,-51.5%
20,Cc1ccc(C)c(S(=O)(=O)N2CCCOC2CNC(=O)C(=O)NCc2ccco2)c1 (stereo not shown),11.6%
21,Cc1ccc(CN2C3=NCCN3c3ccccc32)cc1.Cl,-68.3%
22,O=C(CN1CCOCC1)N1CCN(c2nnc(-c3ccccc3)c3ccccc23)CC1,7.35%
23,Cc1ccc(OC2CCN(C(=O)C3CCC(=O)N(C4CC4)C3)CC2)cc1 (stereo not shown),-15.8%

row,SMILES,"hERG current change (%, negative = inhibition) at 10uM"
1,c1ccc(-c2nnc(C(c3ccccc3)c3ccccc3)o2)cc1,6.86%
2,O=C(O)CCSc1nc2ccc(Br)cc2[nH]1,8.75%
3,O=C(Nc1ccc(OC(F)F)cc1)Nc1cccc(C(F)(F)F)c1,6.56%
4,Cc1c(Cl)c([N+](=O)[O-])nn1CC(=O)NC(C)C1CC2CCC1C2 (stereo not shown),-12.9%
5,Cc1cccn2c(=O)c3cc(C#N)c(=O)n(-c4c(C)n(C)n(-c5ccccc5)c4=O)c3nc12,-7.5%
6,CC(=O)Nc1ccc(SC[C@H](Cc2ccccc2)N2CC[C@@H](C)CCC2=O)cc1,-8.11%
7,CN(C)c1ccc(P(=O)(OC2CCCCC2)C(O)c2ccncc2)cc1 (stereo not shown),11.2%
8,NC(=O)C1CCN(CC(=O)Nc2ccccc2Sc2ccccc2)CC1,-35.3%
9,O=C(NCc1ccc2c(c1)OCO2)Nc1ccc(Cl)cc1,5.12%
10,CCCCn1nc(C(=O)Nc2ccccc2N2CCCC2)c2ccccc2c1=O,-9.4%
11,C/C(=N\O)c1ccc2c(c1)OCCO2,14.3%
12,Cc1ccc(S(=O)(=O)N2CCOCC2)cc1C(=O)Nc1ccc2c(c1)CCC2,-10.6%
13,COC(=O)c1c(NC(=O)c2ccco2)sc(C)c1C,18.1%
14,COC(=O)c1ccc(COc2cccc3c2OC(C)(C)C3)cc1,28.7%
15,CC1=C/C(=C(/c2ccc(O)c(C)c2)c2ccccc2S(=O)(=O)[O-])C=CC1=O.[Na+],3.9%
16,O=C1Nc2ccc(Br)cc2C12NNc1ccccc1O2 (stereo not shown),23.9%
17,O=C(CCCN1C(=O)C(c2ccccc2)Oc2cccnc21)Nc1cccc(F)c1 (stereo not shown),-50.2%
18,O=C(NCCNC(=O)c1ccccc1Br)c1ccccc1Br,8.51%
19,CC(=O)N1CCN(C(=O)c2cc(-c3cccc4ccccc34)nc3ccccc23)CC1,-28.9%
20,CCn1cc(C(=O)NCC(OC)OC)c(=O)c2cc(S(=O)(=O)N3CCC(C)CC3)ccc21,-28.8%
21,CC(=O)c1ccc(N2CCN(C(=O)COc3ccc(F)cc3)CC2)c(F)c1,-71.5%
22,Cc1cccnc1NC(=O)CNC(=O)c1cccs1,-8.89%
